Source: PubChem BioAssay (The Scripps Research Institute Molecular Screening Center)
NCOA1 inh: human NCOA1 inhibition. Q15788. HEK293 GAL4-SRC1 luciferase reporter, luminescence. inhibition, % at 3.6 µM. 360,000 tested, 0.12% active. AID 588354;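 active means inhibition above the campaign mean plus 3 SD, with each screening campaign given its own cutoff, cut at about 60% in these data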;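 further: 0% = DMSO treated cells and 100% = gossypol at 36 µM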
LRH-1 inv ag: NR5A2 inverse agonism in reporter assay | O00482 | HEK293T StAR-luciferase reporter, LRH-1 transfected, 24 h | inhibition, % at 3.6 µM | 360,000 tested, 0.13% active;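 active means inhibition above the mean inhibition of all tested compounds plus 3 SD, cut at about 73% in these data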;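 further: 0% = DMSO wells and 100% = reporter-only cells lacking LRH-1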
NCOA2 inhibitor: inhibits human steroid receptor coactivator 2; Q15596; HEK293 GAL4-SRC2 luciferase reporter, luminescence; inhibition, % at 9 µM; 370,000 tested, 0.17% active; AID 651957;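 active means inhibition above the mean inhibition of all tested compounds plus 3 SD, set per campaign, cut at about 52% in these data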;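 further: 0% = DMSO treated cells and 100% = cells given Gossypol at 36 µM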
SRC3 inh: inhibits human SRC3 coactivator; HEK293 GAL4-SRC3 luciferase reporter, luminescence; AID 588352; inhibition, % at 3.6 µM; Q9Y6Q9; 360,000 tested, 0.17% active;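 active means inhibition above a per-campaign cutoff, the mean of all compounds plus 3 SD, cut at about 60% in these data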;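 further: 0% = DMSO-treated cells and 100% = gossypol-treated cells at 36 µM; higher means less SRC3-driven luciferase light from the GAL4 reporter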
Target sequence (Q9Y6Q9 whole entry, looked up, the tested form may be a part): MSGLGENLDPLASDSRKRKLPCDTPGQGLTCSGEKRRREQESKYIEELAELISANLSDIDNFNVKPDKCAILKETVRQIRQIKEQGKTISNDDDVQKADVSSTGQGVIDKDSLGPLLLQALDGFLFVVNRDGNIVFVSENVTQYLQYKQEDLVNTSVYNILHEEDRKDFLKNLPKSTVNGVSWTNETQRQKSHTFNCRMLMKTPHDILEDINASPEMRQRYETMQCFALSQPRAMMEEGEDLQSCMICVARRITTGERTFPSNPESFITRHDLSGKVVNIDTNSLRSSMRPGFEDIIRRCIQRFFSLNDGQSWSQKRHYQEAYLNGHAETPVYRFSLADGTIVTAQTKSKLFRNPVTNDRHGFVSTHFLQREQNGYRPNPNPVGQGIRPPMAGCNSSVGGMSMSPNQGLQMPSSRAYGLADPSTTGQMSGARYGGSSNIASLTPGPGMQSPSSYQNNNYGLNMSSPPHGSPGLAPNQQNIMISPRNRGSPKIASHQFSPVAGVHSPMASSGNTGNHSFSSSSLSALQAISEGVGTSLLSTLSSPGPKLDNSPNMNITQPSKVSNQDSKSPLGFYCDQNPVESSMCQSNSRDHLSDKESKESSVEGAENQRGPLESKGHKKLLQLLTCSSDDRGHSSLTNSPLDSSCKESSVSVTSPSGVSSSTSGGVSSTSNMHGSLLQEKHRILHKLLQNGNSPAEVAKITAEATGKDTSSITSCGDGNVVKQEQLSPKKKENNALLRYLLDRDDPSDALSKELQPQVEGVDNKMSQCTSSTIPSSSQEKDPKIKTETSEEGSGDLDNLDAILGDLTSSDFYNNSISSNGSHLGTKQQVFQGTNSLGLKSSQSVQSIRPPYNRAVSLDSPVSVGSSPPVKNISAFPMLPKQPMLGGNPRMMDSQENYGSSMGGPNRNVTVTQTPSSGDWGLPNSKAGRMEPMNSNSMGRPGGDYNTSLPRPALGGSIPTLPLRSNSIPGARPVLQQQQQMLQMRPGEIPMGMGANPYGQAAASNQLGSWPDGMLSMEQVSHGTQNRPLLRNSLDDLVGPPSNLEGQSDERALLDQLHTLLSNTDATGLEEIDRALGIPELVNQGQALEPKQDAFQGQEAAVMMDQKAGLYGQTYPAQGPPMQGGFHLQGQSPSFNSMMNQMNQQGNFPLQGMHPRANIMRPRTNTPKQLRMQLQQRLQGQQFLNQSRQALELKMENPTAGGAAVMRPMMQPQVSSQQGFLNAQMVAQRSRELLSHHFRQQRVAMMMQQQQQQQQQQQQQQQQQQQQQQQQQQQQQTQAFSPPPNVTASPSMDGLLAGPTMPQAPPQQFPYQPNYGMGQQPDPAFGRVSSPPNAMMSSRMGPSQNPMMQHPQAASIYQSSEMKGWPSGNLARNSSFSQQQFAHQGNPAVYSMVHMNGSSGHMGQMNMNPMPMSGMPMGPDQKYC
GalR3 antag: blocks the human galanin receptor 3; HEK293 GalR3-CNG cAMP membrane potential fluorescence; galR3 body fused to GalR1 C-terminus; O60755; inhibition, % at 3 µM; 360,000 tested, 0.44% active;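 active means inhibition above the screen-wide average plus 3 SD, cut at about 13% in these data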;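 further: forskolin and galanin both at EC90 stimulate the cells; cAMP rise reported by CNG channel membrane potential dye signal; 0% = forskolin plus galanin with DMSO and 100% = forskolin alone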
NR2F2 inh: blocks human COUP-TFII nuclear receptor | inhibition, % at 8.6 µM | 370,000 tested, 0.7% active | HEK293T NGFI-A luciferase reporter, luminescence | P24468;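 active means inhibition above a per-plate cutoff, mean inhibition of test wells between control levels plus 3 SD, cut at about 38% in these data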;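 further: cells cotransfected with COUP-TFII expression vector driving the NGFI-A reporter; 0% = median of COUP-TF2 test wells and 100% = reporter-only cells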
GalR3 conf: GalR3 (human) antagonism, confirmation; inhibition, % at 3 µM; HEK293 GalR3 CNG cAMP biosensor, membrane potential fluorescence; galR3 fused to GalR1 carboxy tail; challenged with forskolin and galanin at EC90; 1,600 tested, 59% active; AID 652245; shares compounds with GalR3 antag;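 active means inhibition above the primary screen's cutoff, the mean inhibition of all screened compounds plus 3 SD, cut at about 13% in these data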;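 further: 0% = forskolin plus galanin and 100% = forskolin alone with DMSO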
CNG parental: acts as nonspecific agonist in parental HEK-CNG cells. shares compounds with GalR3 antag. HEK293-CNG parental cells, cAMP membrane potential fluorescence; normalised: DMSO wells 0%, forskolin wells 100%. activation, % at 3 µM. 1,600 tested, 10% active. AID 652268; in the data active means activation above about 1.3%
VP16 Luc counter: inhibits VP16 reporter, flagging COUP-TFII antagonist hits; AID 687007; inhibition, % at 8.5 µM; shares compounds with NR2F2 inh; HEK293 Gal4-VP16 luciferase reporter, luminescence; 2,500 tested, 25% active; in the data active means inhibition above about 13%
NR2F2 inh conf: COUP-TFII (NR2F2) inhibition, confirmation assay | 2,500 tested, 45% active | HEK293 NGFI-A luciferase reporter, luminescence | inhibition, % at 8.5 µM | shares compounds with NR2F2 inh;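 active means mean inhibition over three repeats above a set limit taken from the earlier primary screen, cut at about 38% in these data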;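 further: 100% = cells given the luciferase reporter alone without the COUP-TF2 vector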
* marks the source's active call; other numbers are inactive results; nt = not tested or not shown; ! = a repeat was not active. Shown are actives, neighbours in structure and some others; about 1.1% of the full set was active somewhere.

SMILES	NCOA1 inh	LRH-1 inv ag	NCOA2 inhibitor	SRC3 inh	GalR3 antag	NR2F2 inh	VP16 Luc counter	NR2F2 inh conf	others
Cc1c(Cl)c([N+](=O)[O-])nn1CC(=O)N1CCN(C23CC4CC(CC(C4)C2)C3)CC1	-4	0	15	-15	-9	-8	nt	nt
O=C(Nc1ccccc1N1CCCCC1)c1ccc(OC(F)F)cc1	3	2	14	13	-9	4	nt	nt
CC(=O)N1CCN(S(=O)(=O)c2cccc(C(=O)OCC(=O)NC(=O)c3cccn3C)c2)CC1	-5	8	0	2	-2	-6	nt	nt
CCOc1ccc(NC(=O)c2ccc(CN3CCc4ccccc4C3)cc2)cc1	29	13	-12	7	103*	48*	-30	41*	GalR3 conf=108*;CNG parental=0
CC(C)(C)CN1CCN(Cc2nc(-c3ccc(F)cc3)cs2)CC1CCO (stereo not drawn)	7	21	6	8	101*	48*	6	28	GalR3 conf=109*;CNG parental=0
C=CCC1(CC=C)CCCN1C(=O)c1cc(COc2ccc(C)nc2)on1	-10	21	-8	2	99*	57*	-47	55*	GalR3 conf=103*;CNG parental=0
Cc1ccc(NC(=O)c2cc3ccccc3o2)cc1S(=O)(=O)N(C)C	-105	-143	-87	-78	2	-52	nt	nt
CCN(CC)c1ccc(C(=C2C=CC(=[N+](CC)CC)C=C2)c2ccc(N(CC)CC)cc2)cc1	67*	96*	16	79*	32*	83*	57*	80*	GalR3 conf=36*;CNG parental=-4
O=C(CN1CCOC1=O)N1CCCC(N2CCN(c3cccc(C(F)(F)F)c3)CC2)C1 (stereo not drawn)	5	10	-16	1	-8	0	nt	nt
CCCCNCC(O)(c1ccc(Cl)cc1)c1ccc(Cl)cc1	-11	8	-1	13	-9	8	nt	nt
COc1ccc(-c2ocnc2C(=O)NCc2nn(-c3ccccc3)nc2C)cc1	26	15	27	19	19*	60*	3	41*	GalR3 conf=84*;CNG parental=1
Cc1ccc(C(=O)O)cc1NCc1ccncc1	-1	19	17	-1	2	-5	nt	nt
CC(Nc1ncnc2sccc12)c1ccccc1 (stereo not drawn)	24	47	22	16	94*	60*	3	61*	GalR3 conf=105*;CNG parental=0
CCn1cc(CN(C)S(=O)(=O)c2ccc3ccccc3c2)c(C)n1	-1	45	-4	30	71*	51*	2	51*	GalR3 conf=103*;CNG parental=0
O=C(Nc1cccc(Br)c1)c1ccc(Cl)c(S(=O)(=O)N2CCOCC2)c1	17	6	31	21	88*	59*	-6	57*	GalR3 conf=100*;CNG parental=-1
Cc1cc(C(=O)N2CCN(c3ccc(F)cc3)CC2)on1	5	4	-2	2	nt	-10	nt	nt
O=[N+]([O-])c1cc(-c2nnc(N3CCOCC3)c3ccccc23)ccc1N1CCOCC1	4	16	20	13	-5	5	nt	nt
COc1cc(NC(=O)c2cnc(N)o2)cc(C(=O)Nc2cccc(C(F)(F)F)c2)c1	8	14	13	5	-5	66*!	-21	22
CN1CCN(c2ccc(CNS(=O)(=O)Cc3cccc(C(F)(F)F)c3)cc2)CC1	37	51	18	21	60*	61*	-3	45*	GalR3 conf=111*;CNG parental=0
COc1ccc(/C=C2/SC(=S)N(CCCC(=O)Nc3ccccc3C(=O)O)C2=O)cc1	36	23	66*	35	-9	52*	43*	30
O=C(NC1CCN(Cc2ccccc2)CC1)c1ccc(S(=O)(=O)NCc2ccco2)cc1	-25	23	11	12	63*	48*	6	22	GalR3 conf=52*;CNG parental=0
COc1ccccc1C(=O)NCCNc1nc2cc(C)cc(C)c2cc1C#N	-7	-4	-5	-1	-6	5	nt	nt
COCCCn1c(-c2cccc(Cl)c2)nc2c1c(=O)[nH]c(=O)n2Cc1ccccc1	13	1	-7	4	-7	-2	nt	nt
C[C@H](NC(=O)OCc1ccccc1)C(=O)NNC(=O)[C@H](C)NC(=O)OCc1ccccc1	-14	0	-30	-6	-4	-1	nt	nt
COc1ccc(NC(=O)C2Cc3c(-c4cccc(C(C)=O)c4)ccnc3O2)cc1OC (stereo not drawn)	29	55	19	7	61*	75*	10	49*	GalR3 conf=104*;CNG parental=0
SMILES	NCOA1 inh	LRH-1 inv ag	NCOA2 inhibitor	SRC3 inh	GalR3 antag	NR2F2 inh	VP16 Luc counter	NR2F2 inh conf	others
CC(C)COC(=O)C(N)C(C(=O)OCC(C)C)c1ccccc1 (stereo not drawn)	-10	8	13	-13	-4	7	nt	nt
COc1ccc(C2=Nn3c(nnc3-c3ccccc3C(F)(F)F)SC2)cc1OC1CCOC1 (stereo not drawn)	-15	28	-19	-30	15*	-15	nt	nt	GalR3 conf=17*;CNG parental=0
S=C(NCCCN1CCOCC1)N1CCN(c2nc(-c3ccc(Cl)cc3)cs2)CC1	16	16	25	22	20*	58*	-2	28	GalR3 conf=6;CNG parental=-1
CC(=O)Nc1cc(-c2cccc(NS(C)(=O)=O)c2)cn2c(-c3cccc(C(C)=O)c3)cnc12	-22	38	-16	13	-6	-12	nt	nt
NC(=O)c1ccc(NC(=O)c2ccc(CN3CCOCC3)cc2)cc1	-11	-18	-10	-20	-3	-3	nt	nt
COc1ccc(-c2c(-c3ccccc3OC)oc3ccccc23)cc1F	1	3	-1	0	nt	-37	nt	nt	GalR3 conf=2;CNG parental=-1
CC(=O)c1c(C)[nH]c(C(=O)COc2cc(C)ccc2C(C)C)c1C	24	46	44	23	73*	69*	8	66*	GalR3 conf=113*;CNG parental=0
NC(=O)c1ccccc1OCC(=O)N1CCC(Cc2ccccc2)CC1	17	27	7	5	21*	64*	6	39*	GalR3 conf=15*;CNG parental=0
CCOCCCNC(=S)N1CCN(c2nc(-c3ccc(F)cc3)cs2)CC1	14	5	23	3	37*	59*	-6	42*	GalR3 conf=88*;CNG parental=-1
C[C@H]1CCCCO[C@H](CN(C)Cc2ccc(C(=O)O)cc2)[C@@H](C)CN([C@@H](C)CO)C(=O)c2cc(NS(=O)(=O)c3cn(C)cn3)ccc2O1	-14	-2	-8	-6	-8	-1	nt	nt
COC(=O)c1ccc2nc(NC(=O)C3CC3)sc2c1	-61	-55	-53	-56	-11	-58	nt	nt
